# From PubChem BioAssay
# For part of these data: Measured potencies and affinities stand elsewhere. Active and inactive are the calls of the source.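 How the source made its calls, unless noted: active means membrane potential signal rise above negative control mean plus 3 SD in both duplicates, also active in the earlier TRPC4 screen; inactive means the rest.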
# Key:
# [1] = test system: TRPC4 beta (transient receptor potential cation channel C4), mouse; experiment: activators of mouse TRPC4 channel, confirmation, cell-based, Fluo4 calcium, HEK293 TRPC4beta/mu-opioid, duplicates, 10 µM (AID 2426;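 active means fluorescence ratio normalized to control raised more than 50% in primary screen plus both repeat runs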); settings: Fluo4 calcium fluorescence, at 10 µM; stronger effect = higher value
# [2] = test system: transient receptor potential cation channel C4 beta (TRPC4), mouse; experiment: activators of mouse TRPC4 channel, confirmation, cell-based, second round, Fluo4, HEK293 TRPC4beta/mu-opioid, 1 µM (AID 2461;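 active means primary screen active and over 50% activation in each of two duplicate runs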); settings: Fluo4 calcium fluorescence, at 1 µM; stronger effect = higher value
# [3] = test system: TRPC4 (transient receptor potential cation channel C4 beta), mouse; experiment: positive allosteric modulators of mouse TRPC4, confirmation, cell-based, second round, Fluo-4, HEK293 TRPC4beta/mu-opioid, 1 µM (AID 2554;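 active means primary screen hit whose fluorescence ratio, in both repeats, exceeds the weak agonist control mean by 3 SD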); settings: DAMGO EC20, Fluo-4 calcium flux, at 1 µM; stronger effect = higher value
# [4] = test system: TRPC4 beta (transient receptor potential cation channel C4), mouse; experiment: positive allosteric modulators of mouse TRPC4, confirmation, cell-based, Fluo-4, HEK293 TRPC4beta/mu-opioid (AID 2555;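 active means primary screen hit whose calcium fluorescence ratio, in both repeats, exceeds the weak agonist control mean by 3 SD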); settings: DAMGO EC20, Fluo-4 calcium flux, at 10 µM; stronger effect = higher value
# [5] = molecular target: Short transient receptor potential channel 4 (Mus musculus) (UniProt Q9QUQ5); experiment: inhibitors of mouse TRPC4 channel, confirmation, cell-based, Fluo4, HEK293 TRPC4beta/mu-opioid (AID 2636;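 active means calcium signal cut by more than 3 SD below the full-agonist control yet still positive, in both repeats and the earlier primary screen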); settings: DAMGO, Fluo4 calcium flux, at 10 µM; stronger effect = higher value
# Chain of Short transient receptor potential channel 4 (Mus musculus) (Q9QUQ5 whole entry, looked up): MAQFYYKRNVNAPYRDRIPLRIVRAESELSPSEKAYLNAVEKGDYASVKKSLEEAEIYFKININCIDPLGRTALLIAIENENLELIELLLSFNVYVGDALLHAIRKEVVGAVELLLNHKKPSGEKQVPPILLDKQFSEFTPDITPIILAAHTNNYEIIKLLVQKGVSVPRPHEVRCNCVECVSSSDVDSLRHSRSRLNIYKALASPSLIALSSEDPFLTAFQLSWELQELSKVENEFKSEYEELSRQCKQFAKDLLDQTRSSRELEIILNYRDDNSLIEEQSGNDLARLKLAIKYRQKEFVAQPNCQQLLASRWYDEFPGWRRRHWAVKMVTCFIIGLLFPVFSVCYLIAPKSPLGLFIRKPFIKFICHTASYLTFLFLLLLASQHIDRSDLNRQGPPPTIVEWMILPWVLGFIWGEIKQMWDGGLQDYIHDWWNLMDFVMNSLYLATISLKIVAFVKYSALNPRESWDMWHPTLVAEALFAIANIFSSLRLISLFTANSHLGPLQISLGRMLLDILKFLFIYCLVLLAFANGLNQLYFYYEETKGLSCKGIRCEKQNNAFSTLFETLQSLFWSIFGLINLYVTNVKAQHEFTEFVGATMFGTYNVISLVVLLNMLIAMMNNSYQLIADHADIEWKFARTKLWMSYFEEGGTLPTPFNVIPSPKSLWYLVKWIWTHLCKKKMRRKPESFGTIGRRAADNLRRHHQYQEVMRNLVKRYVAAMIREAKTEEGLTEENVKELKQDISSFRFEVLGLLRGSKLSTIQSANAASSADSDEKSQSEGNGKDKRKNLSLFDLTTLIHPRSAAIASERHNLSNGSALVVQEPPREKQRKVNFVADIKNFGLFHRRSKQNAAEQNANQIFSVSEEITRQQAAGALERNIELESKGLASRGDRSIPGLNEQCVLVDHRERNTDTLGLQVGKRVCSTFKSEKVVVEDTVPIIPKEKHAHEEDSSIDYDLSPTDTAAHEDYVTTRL
# [6] = molecular target: Short transient receptor potential channel 4 (Mus musculus) (UniProt Q9QUQ5); experiment: inhibitors of mouse TRPC4 channel, confirmation, cell-based, second round, Fluo4, HEK293 TRPC4beta/mu-opioid, 1 µM (AID 2637;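 active means calcium signal ratio cut to more than 3 SD under the fully stimulated control mean yet still positive, in both repeats and the primary screen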); settings: Fluo4 calcium flux, DAMGO, at 1 µM; stronger effect = higher value
# [7] = molecular target: Short transient receptor potential channel 4 (Mus musculus) (UniProt Q9QUQ5); experiment: mouse TRPC4 channel activators, dose response, cell-based, HEK293 TRPC4/mu-opioid, Fluo-4 calcium (AID 434937;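 active means primary screen activator hit with a dose response curve and TRPC4 channel activation at any tested dose; inactive means no activation, no dose response, or not a primary hit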)
# [8] = molecular target: Short transient receptor potential channel 4 (Mus musculus) (UniProt Q9QUQ5); experiment: TRPC4 positive allosteric modulators, dose response, cell-based, HEK293 TRPC4/mu-opioid, Fluo-4 calcium, EC20 DAMGO (AID 434941;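 active means earlier screen potentiator hit that boosts the TRPC4 ion channel at some dose, with a dose response; inactive means no potentiation, no dose response, or not a prior hit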;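 further: calcium entry triggered by an EC20 dose of DAMGO at the co-expressed mu-opioid receptor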)
# [9] = molecular target: Short transient receptor potential channel 4 (Mus musculus) (UniProt Q9QUQ5); experiment: mouse TRPC4 channel inhibitors, dose response, cell-based, HEK293 TRPC4/mu-opioid, Fluo-4 calcium (AID 434942;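 active means primary screen inhibitor hit that blocks the TRPC4 channel at some tested dose, yielding a dose curve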)
# [10] = molecular target: Short transient receptor potential channel 6 (Mus musculus) (UniProt Q61143); experiment: inhibition of mouse TRPC6 channel, confirmation, selectivity assay for TRPC4 inhibitor project, cell-based, HEK293, membrane potential dye, duplicate (AID 434948;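 active means active in primary screen and both duplicates, each dropping signal beyond three positive-control SD with fluorescence still positive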); settings: HEK293 TRPC6, membrane potential dye fluorescence, at 10 µM, stimulated with maximal-effect acetylcholine; stronger effect = higher value
# Chain of Short transient receptor potential channel 6 (Mus musculus) (Q61143 whole entry, looked up): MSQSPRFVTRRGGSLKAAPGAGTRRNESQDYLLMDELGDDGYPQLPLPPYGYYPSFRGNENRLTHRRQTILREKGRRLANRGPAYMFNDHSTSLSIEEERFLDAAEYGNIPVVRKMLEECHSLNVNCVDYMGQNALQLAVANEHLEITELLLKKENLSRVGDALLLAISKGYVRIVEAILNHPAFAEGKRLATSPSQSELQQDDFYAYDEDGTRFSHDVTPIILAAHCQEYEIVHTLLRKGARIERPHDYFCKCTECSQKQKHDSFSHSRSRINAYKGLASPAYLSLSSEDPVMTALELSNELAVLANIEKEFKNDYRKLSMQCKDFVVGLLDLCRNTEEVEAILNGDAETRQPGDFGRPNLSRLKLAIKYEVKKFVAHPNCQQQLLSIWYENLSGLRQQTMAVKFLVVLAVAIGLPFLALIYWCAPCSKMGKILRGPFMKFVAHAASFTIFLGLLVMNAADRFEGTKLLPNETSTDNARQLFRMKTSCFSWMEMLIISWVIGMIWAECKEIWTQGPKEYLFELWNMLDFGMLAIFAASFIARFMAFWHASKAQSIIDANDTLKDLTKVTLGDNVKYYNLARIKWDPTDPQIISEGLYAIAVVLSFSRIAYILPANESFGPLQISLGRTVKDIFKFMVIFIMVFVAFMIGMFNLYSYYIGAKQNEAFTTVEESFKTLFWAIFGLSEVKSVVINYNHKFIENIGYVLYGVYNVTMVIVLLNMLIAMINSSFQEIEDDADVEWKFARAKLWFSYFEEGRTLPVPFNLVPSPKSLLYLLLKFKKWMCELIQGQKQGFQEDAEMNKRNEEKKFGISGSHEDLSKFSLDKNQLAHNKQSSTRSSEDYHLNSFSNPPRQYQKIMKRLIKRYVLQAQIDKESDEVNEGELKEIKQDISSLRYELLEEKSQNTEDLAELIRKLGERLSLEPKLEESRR
# [11] = molecular target: Short transient receptor potential channel 6 (Mus musculus) (UniProt Q61143); experiment: activation of mouse TRPC6 channel, confirmation, selectivity assay for TRPC4 activator project, cell-based, HEK293, membrane potential dye, duplicate (AID 434950); settings: HEK293 TRPC6, membrane potential fluorescence, at 10 µM; stronger effect = higher value
# [12] = molecular target: Short transient receptor potential channel 6 (Mus musculus) (UniProt Q61143); experiment: TRPC6 potentiation by TRPC4 potentiator hits, confirmation, selectivity assay for TRPC4 potentiator project, HEK293 cells, membrane potential dye, duplicate (AID 434952;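 active means compound raising the membrane signal above positive-control mean plus 3 SD in both repeats, and a primary screen hit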); settings: HEK293 TRPC6, membrane potential dye fluorescence, at 10 µM, maximal acetylcholine added after compound; stronger effect = higher value
# [13] = molecular target: Short transient receptor potential channel 4 (Mus musculus) (UniProt Q9QUQ5); experiment: calcium flux activators in TRPC4/5HT1a cells, counter-screen for TRPC4 activator project, cell-based, second counter screen, HEK293 TRPC4/5HT1a, Fluo-4 (AID 434977;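 active means calcium signal rise above buffer-control mean plus 5 SD in both duplicates, and also a hit in the primary screen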); settings: Fluo-4 calcium flux, at 10 µM; stronger effect = higher value
# [14] = calcium flux inhibitors in TRPC4/5HT1a cells, confirmation, counter-screen for TRPC4 inhibitor project, cell-based, second counter screen, HEK293 TRPC4/5HT1a, Fluo-4 (AID 434978;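 active means primary screen active whose calcium signal fell more than 3 SD beyond the full-serotonin control mean in both duplicate plates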;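 further: serotonin given first at submaximal then at maximal dose after compound preincubation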); settings: Fluo-4 calcium flux, at 10 µM, serotonin added to trigger calcium flux; stronger effect = higher value
# [15] = test system: TRPC4 (mouse), co-expressed with 5HT1a in HEK293; experiment: calcium flux potentiators in TRPC4/5HT1a cells, confirmation, counter-screen for TRPC4 potentiator project, cell-based, second counter screen, HEK293 TRPC4/5HT1a, Fluo-4 (AID 434979;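 active means signal rise over 3 SD above mean of control wells given weak agonist, in both repeats and first screen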); settings: Fluo-4 calcium flux, at 10 µM, serotonin added at its EC20 dose; stronger effect = higher value
# [16] = calcium flux activation in mu-opioid HEK293 cells, confirmation, counter-screen for TRPC4 activator project, cell-based, HEK293 mu-opioid receptor line (AID 449723;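 active means hit in primary screen, with calcium signal over 5 SD above buffer well mean in both duplicates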;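 further: counter screen cells carry the mu-opioid receptor alone and lack TRPC4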); settings: Fluo-4 calcium fluorescence, at 10 µM; stronger effect = higher value
# [17] = calcium flux enhancement in mu-opioid HEK293 cells, confirmation, counter-screen for TRPC4 allosteric potentiator project, cell-based, HEK293 mu-opioid receptor line (AID 449724;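 active means calcium signal rise more than 3 SD above the low-dose agonist control mean, in both duplicate plates and the primary screen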); settings: Fluo-4 calcium flux, at 10 µM, compound added before EC20 DAMGO stimulus; stronger effect = higher value
# [18] = thallium flux activation in parental CHO cells, counter-screen for KCNQ1 potentiator project (AID 493006;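 active means duplicate-averaged activation above buffer control mean plus 5 SD of those controls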;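 on activation: fluorescence ratio of max minus min over baseline after K+ and Tl+ depolarization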); settings: parental CHO-K1 cells, FluxOR thallium flux, at 10 µM; stronger effect = higher value
# [19] = molecular target: Potassium voltage-gated channel subfamily KQT member 1 (Homo sapiens) (UniProt P51787); experiment: KCNQ1 potassium channel potentiators, confirmation, FluxOR thallium flux, CHO cells, duplicates (AID 493007;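 active means potentiation averaged over duplicate wells exceeding buffer-only control mean by more than 3 SD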;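 on outcome: cells depolarized by a potassium plus thallium sulfate stimulus after compound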;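 on potentiation: 0% = buffer-only wells and 100% = R-L3 activator control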); settings: KCNQ1 cell line, FluxOR thallium flux fluorescence, at 10 µM; stronger effect = higher value, % of reference activator effect, buffer zero
# Chain of Potassium voltage-gated channel subfamily KQT member 1 (Homo sapiens) (P51787 whole entry, looked up): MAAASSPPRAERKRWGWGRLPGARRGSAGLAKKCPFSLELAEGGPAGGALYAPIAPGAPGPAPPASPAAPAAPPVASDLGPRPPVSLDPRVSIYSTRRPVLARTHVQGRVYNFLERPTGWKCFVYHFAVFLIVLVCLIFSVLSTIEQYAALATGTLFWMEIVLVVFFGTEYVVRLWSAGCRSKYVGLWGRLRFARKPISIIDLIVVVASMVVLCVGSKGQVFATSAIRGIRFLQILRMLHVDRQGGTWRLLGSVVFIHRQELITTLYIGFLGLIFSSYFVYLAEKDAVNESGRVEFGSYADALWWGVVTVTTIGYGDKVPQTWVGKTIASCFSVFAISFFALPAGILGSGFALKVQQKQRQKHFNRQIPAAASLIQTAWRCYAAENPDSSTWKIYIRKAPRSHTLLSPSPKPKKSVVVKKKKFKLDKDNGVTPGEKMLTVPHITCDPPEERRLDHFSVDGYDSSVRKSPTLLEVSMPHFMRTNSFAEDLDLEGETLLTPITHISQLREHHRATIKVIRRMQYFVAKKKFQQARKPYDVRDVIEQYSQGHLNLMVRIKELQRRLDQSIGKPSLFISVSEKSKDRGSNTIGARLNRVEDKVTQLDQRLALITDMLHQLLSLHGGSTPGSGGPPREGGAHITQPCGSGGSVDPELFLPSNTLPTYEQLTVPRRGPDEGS
# [20] = molecular target: Potassium voltage-gated channel subfamily KQT member 2 (Rattus norvegicus) (UniProt O88943); experiment: rat KCNQ2 channel potentiation, selectivity assay for KCNQ1 potentiator project, KCNQ2-CHO-K1 cells (AID 493009;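 active means mean duplicate potentiation above the buffer control mean plus 5 SD of buffer wells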;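 further: assay conditions were tuned for KCNQ1 rather than KCNQ2 modulators; signal is max minus min fluorescence divided by baseline after thallium stimulus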); settings: FluxOR thallium flux fluorescence, at 10 µM; stronger effect = higher value, scaled: buffer 0, activator control 100
# Chain of Potassium voltage-gated channel subfamily KQT member 2 (Rattus norvegicus) (O88943 whole entry, looked up): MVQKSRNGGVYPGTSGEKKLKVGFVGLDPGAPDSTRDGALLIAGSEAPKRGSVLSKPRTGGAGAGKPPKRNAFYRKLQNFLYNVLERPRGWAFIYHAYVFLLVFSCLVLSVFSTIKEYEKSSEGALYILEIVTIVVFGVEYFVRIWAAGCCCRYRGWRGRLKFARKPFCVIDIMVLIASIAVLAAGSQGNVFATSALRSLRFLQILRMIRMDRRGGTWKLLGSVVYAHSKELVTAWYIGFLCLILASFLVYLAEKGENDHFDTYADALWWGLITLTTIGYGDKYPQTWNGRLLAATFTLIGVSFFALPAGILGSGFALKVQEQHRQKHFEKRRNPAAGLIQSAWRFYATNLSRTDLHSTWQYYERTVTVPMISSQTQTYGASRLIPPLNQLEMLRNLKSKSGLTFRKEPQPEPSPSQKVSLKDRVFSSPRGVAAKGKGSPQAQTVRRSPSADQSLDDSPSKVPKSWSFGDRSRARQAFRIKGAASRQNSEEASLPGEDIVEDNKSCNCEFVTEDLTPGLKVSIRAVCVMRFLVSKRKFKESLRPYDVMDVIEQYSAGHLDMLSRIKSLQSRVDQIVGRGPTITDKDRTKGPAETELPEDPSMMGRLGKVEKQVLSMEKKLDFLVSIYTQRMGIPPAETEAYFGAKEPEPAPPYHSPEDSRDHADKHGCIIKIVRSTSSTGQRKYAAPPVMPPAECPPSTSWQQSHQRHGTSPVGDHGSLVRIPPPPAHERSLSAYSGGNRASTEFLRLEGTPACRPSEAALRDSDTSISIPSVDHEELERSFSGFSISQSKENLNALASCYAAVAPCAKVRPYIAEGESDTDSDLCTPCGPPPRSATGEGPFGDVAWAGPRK
structure (smiles),measurement,setting,value
Cn1c(=O)cc(OCCCC(=O)NCCCN2CCN(Cc3ccccc3)CC2)c2ccccc21,outcome,[1],inactive
same,outcome,[2],inactive
same,potentiation,[3],19% (active)
same,potentiation,[4],19% (active)
same,outcome,[5],inactive
same,outcome,[6],inactive
same,outcome,[7],inactive
same,outcome,[8],inactive
same,outcome,[9],inactive
same,outcome,[10],inactive
same,outcome,[11],inactive
same,outcome,[12],inactive
same,outcome,[13],inactive
same,outcome,[14],inactive
same,potentiation,[15],21% (active)
same,outcome,[16],inactive
same,outcome,[17],inactive
CN1CCN(CCCNC(=O)CN2C(=O)COc3ccccc32)CC1,outcome,[1],inactive
same,outcome,[2],inactive
same,outcome,[3],inactive
same,outcome,[4],inactive
same,inhibition,[5],77% (active)
same,outcome,[6],inactive
same,outcome,[7],inactive
same,outcome,[8],inactive
same,outcome,[9],inactive
same,outcome,[10],inactive
same,outcome,[11],inactive
same,outcome,[12],inactive
same,outcome,[13],inactive
same,outcome,[14],inactive
same,outcome,[15],inactive
same,outcome,[16],inactive
same,outcome,[17],inactive
Cc1cc(Cl)cc(Cl)c1OCCCCN(C)C,outcome,[1],inactive
same,outcome,[2],inactive
same,potentiation,[3],22% (active)
same,potentiation,[4],18% (active)
same,outcome,[5],inactive
same,outcome,[6],inactive
same,outcome,[7],inactive
same,outcome,[8],inactive
same,outcome,[9],inactive
same,outcome,[10],inactive
same,outcome,[11],inactive
same,outcome,[12],inactive
same,outcome,[13],inactive
same,outcome,[14],inactive
same,potentiation,[15],23.9% (active)
same,outcome,[16],inactive
same,outcome,[17],inactive
Cc1ccc(S(=O)(=O)c2c(C(=O)c3ccccc3)cnc3cc4c(cc23)OCCO4)cc1,outcome,[1],inactive
same,outcome,[2],inactive
same,outcome,[3],inactive
same,outcome,[4],inactive
same,outcome,[5],inactive
same,outcome,[6],inactive
same,outcome,[7],inactive
same,outcome,[8],inactive
same,outcome,[9],inactive
same,outcome,[10],inactive
same,outcome,[11],inactive
same,outcome,[12],inactive
same,outcome,[13],inactive
same,outcome,[14],inactive
same,potentiation,[15],14.5% (active)
same,outcome,[16],inactive
same,outcome,[17],inactive
O=S(=O)(c1ccccc1Cl)N1CCC(Cc2ccccc2)CC1,outcome,[1],inactive
same,outcome,[2],inactive
same,outcome,[3],inactive
same,potentiation,[4],16% (active)
same,outcome,[5],inactive
same,outcome,[6],inactive
same,outcome,[7],inactive
same,outcome,[8],inactive
same,outcome,[9],inactive
same,outcome,[10],inactive
same,outcome,[11],inactive
same,outcome,[12],inactive
same,outcome,[13],inactive
same,outcome,[14],inactive
same,potentiation,[15],6.72% (active)
same,outcome,[16],inactive
same,outcome,[17],inactive
O=C(Nc1nnc2n1CCS2)c1ccc(Br)o1,outcome,[1],inactive
same,outcome,[2],inactive
same,outcome,[3],inactive
same,potentiation,[4],80% (active)
same,outcome,[5],inactive
same,outcome,[6],inactive
same,outcome,[7],inactive
same,outcome,[8],inactive
same,outcome,[9],inactive
same,outcome,[10],inactive
same,outcome,[11],inactive
same,outcome,[12],inactive
same,outcome,[13],inactive
same,outcome,[14],inactive
same,potentiation,[15],56.3% (active)
same,outcome,[16],inactive
same,outcome,[17],inactive
COc1ccccc1N1CCN(c2ncc(C(=O)N3CCN(c4cccc(Cl)c4)CC3)c3ccccc23)CC1,outcome,[1],inactive
same,outcome,[2],inactive
same,outcome,[3],inactive
same,outcome,[4],inactive
same,outcome,[5],inactive
same,outcome,[6],inactive
same,outcome,[7],inactive
same,outcome,[8],inactive
same,outcome,[9],inactive
same,outcome,[10],inactive
same,outcome,[11],inactive
same,outcome,[12],inactive
same,outcome,[13],inactive
same,outcome,[14],inactive
same,potentiation,[15],13.4% (active)
same,outcome,[16],inactive
same,outcome,[17],inactive
O=C(Cc1ccccc1)Nc1cccc(NC(=O)c2cccs2)c1,outcome,[1],inactive
same,outcome,[2],inactive
same,outcome,[3],inactive
same,outcome,[4],inactive
same,outcome,[5],inactive
same,outcome,[6],inactive
same,outcome,[7],inactive
same,outcome,[8],inactive
same,outcome,[9],inactive
same,outcome,[10],inactive
same,outcome,[11],inactive
same,outcome,[12],inactive
same,outcome,[13],inactive
same,outcome,[14],inactive
same,outcome,[15],inactive
same,outcome,[16],inactive
same,outcome,[17],inactive
CSc1nnc(Cc2sc(-c3ccccc3)nc2-c2ccccc2)o1,outcome,[1],inactive
same,outcome,[2],inactive
same,outcome,[3],inactive
same,outcome,[4],inactive
same,outcome,[5],inactive
same,outcome,[6],inactive
same,outcome,[7],inactive
same,outcome,[8],inactive
same,outcome,[9],inactive
same,outcome,[10],inactive
same,outcome,[11],inactive
same,outcome,[12],inactive
same,outcome,[13],inactive
same,outcome,[14],inactive
same,potentiation,[15],23.3% (active)
same,outcome,[16],inactive
same,outcome,[17],inactive
CC1CCN(CC(O)COCCC23CC4CC(CC(C4)C2)C3)CC1 (stereo unspecified),outcome,[1],inactive
same,outcome,[2],inactive
same,outcome,[3],inactive
same,outcome,[4],inactive
same,outcome,[5],inactive
same,outcome,[6],inactive
same,outcome,[7],inactive
same,outcome,[8],inactive
same,outcome,[9],inactive
same,outcome,[10],inactive
same,outcome,[11],inactive
same,outcome,[12],inactive
same,outcome,[13],inactive
same,outcome,[14],inactive
same,outcome,[15],inactive
same,outcome,[16],inactive
same,outcome,[17],inactive
CCn1c(NCc2ccco2)nc2ccccc21,outcome,[1],inactive
same,outcome,[2],inactive
same,outcome,[3],inactive
same,potentiation,[4],8% (active)
same,outcome,[5],inactive
same,outcome,[6],inactive
same,outcome,[7],inactive
same,outcome,[8],inactive
same,outcome,[9],inactive
same,outcome,[10],inactive
same,outcome,[11],inactive
same,outcome,[12],inactive
same,outcome,[13],inactive
same,outcome,[14],inactive
same,potentiation,[15],12.3% (active)
same,outcome,[16],inactive
same,outcome,[17],inactive
Cc1ccc(-n2c(SCc3cc(=O)n4ccsc4n3)nnc2-c2cccnc2)c(C)c1,outcome,[1],inactive
same,outcome,[2],inactive
same,outcome,[3],inactive
same,outcome,[4],inactive
same,outcome,[5],inactive
same,outcome,[6],inactive
same,outcome,[7],inactive
same,outcome,[8],inactive
same,outcome,[9],inactive
same,outcome,[10],inactive
same,outcome,[11],inactive
same,outcome,[12],inactive
same,outcome,[13],inactive
same,outcome,[14],inactive
same,outcome,[15],inactive
same,outcome,[16],inactive
same,outcome,[17],inactive
Cc1ccc(Cl)c(OCCN2CCCC(C)C2)c1 (stereo unspecified),outcome,[1],inactive
same,outcome,[2],inactive
same,potentiation,[3],25% (active)
same,outcome,[4],inactive
same,outcome,[5],inactive
same,outcome,[6],inactive
same,outcome,[7],inactive
same,outcome,[8],inactive
same,outcome,[9],inactive
same,outcome,[10],inactive
same,outcome,[11],inactive
same,outcome,[12],inactive
same,outcome,[13],inactive
same,outcome,[14],inactive
same,potentiation,[15],7.06% (active)
same,outcome,[16],inactive
same,outcome,[17],inactive
CCCCN(CC)CCCNC(=O)c1cc2cc3ccc(C)cc3nc2o1,outcome,[1],inactive
same,outcome,[2],inactive
same,potentiation,[3],19% (active)
same,outcome,[4],inactive
same,outcome,[5],inactive
same,outcome,[6],inactive
same,outcome,[7],inactive
same,outcome,[8],inactive
same,outcome,[9],inactive
same,outcome,[10],inactive
same,outcome,[11],inactive
same,outcome,[12],inactive
same,outcome,[13],inactive
same,outcome,[14],inactive
same,potentiation,[15],21.8% (active)
same,outcome,[16],inactive
same,outcome,[17],inactive
same,outcome,[18],inactive
same,outcome,[19],inactive
same,outcome,[20],inactive
CCCCCCCCCC[n+]1cccc2c3ccccc3ccc21,outcome,[1],inactive
same,outcome,[2],inactive
same,outcome,[3],inactive
same,outcome,[4],inactive
same,outcome,[5],inactive
same,outcome,[6],inactive
same,outcome,[7],inactive
same,outcome,[8],inactive
same,outcome,[9],inactive
same,outcome,[10],inactive
same,outcome,[11],inactive
same,outcome,[12],inactive
same,outcome,[13],inactive
same,outcome,[14],inactive
same,outcome,[15],inactive
same,outcome,[16],inactive
same,outcome,[17],inactive
same,activation,[18],245% (active)
same,potentiation,[19],64% (active)
same,potentiation,[20],194% (active)
